Measured values taken from PubChem BioAssay (NCATS).
Inconclusive results are not listed. Active and inactive are the calls of the source. Unless noted, calls come from the whole dose curve; as a rule, active = well fitted cell-killing curve with a large enough effect; inconclusive = small, poorly fitted or top-dose-only effect; inactive = flat fitted curve, though single readings scatter.

Tests used:
[1] = Cell Viability - LYMP2-023 (AID 975);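 note: cellular ATP measured by luciferase luminescence as viability proxy; series mostly up to about 92 µM; nearly all actives have a fitted effect of over 55% in size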
Procedure, shortened: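 LYMP2-023 human lymphoblastoid cells, 2500/well, preincubated 5 hr at 37 C, then compound-treated 24 hr at 37 C in complete medium. CellTiter-Glo luminescence (ATP) after 30 min at room temperature; AC50 from Hill-equation fits; tetraoctylammonium bromide positive control.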

[2] = Cell Viability - LYMP2-025 (AID 976); note: series mostly up to about 92 µM
Procedure, shortened: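 Human lymphoblastoid LYMP2-025 cells, 2500/well, exposed 24 h at 37 C in complete medium in 1536-well qHTS. Viability as cellular ATP by CellTiter-Glo luminescence; AC50 from Hill fits of concentration-response data.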

[3] = Cell Viability - LYMP2-002 (AID 977);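 note: series mostly up to about 92 µM; compound exposure lasted 24 h at 37 °C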
Procedure, shortened: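 Human lymphoblastoid LYMP2-002 cells, 2500 per well, exposed to compounds for 24 h at 37 C in complete medium; viability read as intracellular ATP by CellTiter-Glo luminescence, AC50 from Hill fits.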

[4] = Cell Viability - LYMP2-006 (AID 978); note: series mostly up to about 92 µM; nearly all actives have a fitted effect of over 60% in size
Procedure, shortened: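 Human lymphoblastoid cells, 2500 per well, were preincubated 5 hr at 37 C, then exposed to compounds for 24 hr at 37 C in complete medium. Viability was read as intracellular ATP by CellTiter-Glo luminescence; AC50 from Hill-equation fits of qHTS concentration-response data.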

[5] = Cell Viability - LYMP2-007 (AID 979);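 note: cells exposed to compound for 24 h before reading; nearly all actives have a fitted effect of over 60% in size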
Procedure, shortened: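 Human lymphoblastoid LYMP2-007 cells (2500/well) preincubated 5 h at 37 C, then treated 24 h at 37 C in complete medium. Viability by CellTiter-Glo ATP luminescence after 30 min at room temperature; AC50 from Hill fits.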

[6] = Cell Viability - LYMP2-008 (AID 980); note: nearly all actives have a fitted effect of over 60% in size
Procedure, shortened: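 LYMP2-008 lymphoblastoid cells (2500/well) plated 5 h, then treated 24 h at 37 C in complete medium. Viability read as intracellular ATP by CellTiter-Glo luminescence after 30 min at room temperature; AC50 from Hill fits.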

[7] = Cell Viability - LYMP2-010 (AID 981); note: nearly all actives have a fitted effect of over 55% in size
Procedure, shortened: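 Human lymphoblastoid LYMP2-010 cells (2500/well) treated 24 h at 37 C in complete medium; viability read as intracellular ATP by CellTiter-Glo luminescence. AC50 from Hill fits of concentration-response data; tetraoctylammonium bromide positive control.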

[8] = Cell Viability - LYMP2-012 (AID 982);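 note: cellular ATP by luciferase luminescence where a drop means cytotoxicity; cells exposed to compound for one day before reading; nearly all actives have a fitted effect of over 55% in size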
[9] = Cell Viability - LYMP2-014 (AID 983); note: series mostly up to about 92 µM; nearly all actives have a fitted effect of over 50% in size
Procedure, shortened: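 LYMP2-014 human lymphoblastoid cells, 2500/well, treated 24 h at 37 C in complete medium; viability by CellTiter-Glo ATP luminescence after 30 min at room temperature. AC50 from Hill fits of qHTS concentration-response; tetraoctylammonium bromide positive control.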

[10] = Cell Viability - LYMP2-016 (AID 984); note: nearly all actives have a fitted effect of over 55% in size
Procedure, shortened: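 Human lymphoblastoid cells (LYMP2-016), 2500/well in complete medium, preincubated 5 hr at 37 C, then compound-treated 24 hr at 37 C. Intracellular ATP read by CellTiter-Glo luminescence after 30 min at room temperature; AC50 from Hill-equation concentration-response fits.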

[11] = Cell Viability - LYMP2-018 (AID 985);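 note: compound exposure lasted 24 hr at 37 °C; nearly all actives have a fitted effect of over 50% in size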
Procedure, shortened: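 Human lymphoblastoid LYMP2-018 cells, 2500/well, settled 5 hr at 37 C then exposed to compound 24 hr at 37 C; intracellular ATP measured by CellTiter-Glo luminescence. AC50 from Hill-equation concentration-response fits.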

[12] = Cell Viability - LYMP2-020 (AID 986)
Procedure, shortened: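 Human lymphoblastoid LYMP2-020 cells (2500/well) preincubated 5 h at 37 C, then treated 24 h at 37 C. Viability measured as intracellular ATP by CellTiter-Glo luminescence after 30 min at room temperature; AC50 from Hill fits.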

[13] = Cell Viability - LYMP2-022 (AID 987); note: nearly all actives have a fitted effect of over 55% in size
Procedure, shortened: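 LYMP2-022 lymphoblastoid cells (2500/well, complete medium) were treated with compounds for 24 hours at 37 C; intracellular ATP was then read by CellTiter-Glo luminescence after 30 min at room temperature. AC50 values were derived from Hill-equation fits.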

[14] = Cell Viability - LYMP2-024 (AID 988); note: nearly all actives have a fitted effect of over 60% in size
Procedure, shortened: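 Human lymphoblastoid LYMP2-024 cells (2500/well) rested 5 hr, then treated with compound for 24 hr at 37 C in complete medium. Viability was measured as intracellular ATP by CellTiter-Glo luminescence. AC50 values came from Hill-equation fits.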

[15] = Cell Viability - LYMP2-026 (AID 989); note: nearly all actives have a fitted effect of over 50% in size
Procedure, shortened: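 Human lymphoblastoid LYMP2-026 cells, 2500/well, exposed to compound 24 h at 37 C in complete medium. Viability as intracellular ATP by CellTiter-Glo luminescence; AC50 from Hill fits of qHTS concentration-response.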

[16] = Cell Viability - LYMP1-002 - Assay at 24 hr (AID 993)
Procedure, shortened: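 Human lymphoblastoid LYMP1-002 cells (2500/well) treated 24 h at 37 °C; viability as intracellular ATP by CellTiter-Glo luminescence. Tetraoctylammonium bromide as positive control; AC50 from Hill-equation fits of qHTS concentration-response.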

[17] = Cell Viability - LYMP1-002 - Assay at 40 hr (AID 994); note: nearly all actives have a fitted effect of over 60% in size
Procedure, shortened: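 LYMP1-002 human lymphoblastoid cells (2500/well, complete medium) were treated with compounds for 40 hr at 37 C. Intracellular ATP was measured by CellTiter-Glo luminescence, and AC50 values came from Hill-equation fits of concentration-response data; tetraoctylammonium bromide was the positive control.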

[18] = qHTS assay for small molecule antagonists of peroxisome proliferator-activated receptor delta signaling (AID 588535; active = well fitted inhibition curve with a large enough effect in the signal ratio, with a control signal flat, not every such curve was filed as active; the % refers to the signal ratio;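 for max response: cells co-treated with a PPAR-delta agonist as stimulator during compound exposure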); details: HEK293T PPARd-UAS-bla, beta-lactamase FRET ratio, 18 h; 460 nm channel
Procedure, shortened: (§1)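 Antagonist-mode beta-lactamase reporter (GeneBLAzer PPAR-delta-UAS-bla) in HEK293T cells, 2% charcoal/dextran FBS, 4000 cells/well. Compound titrations, 18 h at 37 C; CCF4 ratio read, IC50 and efficacy from Hill fits.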

[19] = biological target: Peroxisome proliferator-activated receptor delta (Homo sapiens) (UniProt Q03181); test: as above
Procedure, shortened: as §1

[20] = biological target: Vitamin D3 receptor (Homo sapiens) (UniProt P11473); test: qHTS assay for small molecule antagonists of vitamin D receptor signaling (AID 588541; calls by dose curve;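 note: receptor activated by calcitriol during compound treatment; series mostly up to about 77 µM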)
Procedure, shortened: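 VDR-UAS-bla HEK293T cells in 2% charcoal-stripped FBS were stimulated with 1-alpha,25-dihydroxyvitamin D3 (3 nM final) plus compound for 16 h at 37 C. The beta-lactamase CCF4 readout was normalized to 50 nM agonist and DMSO, and Hill fits gave IC50.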

[21] = biological target: Vitamin D3 receptor (Homo sapiens) (UniProt P11473); test: qHTS assay for small molecule agonists of vitamin D receptor signaling (AID 588543; calls by dose curve)
Procedure, shortened: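 GeneBLAzer VDR-UAS-bla HEK293T cells in 2% charcoal-stripped FBS medium were dosed with compound titrations for 16 h at 37 °C; CCF4 β-lactamase readout (405 nm ex, 460/530 nm em). EC50 and efficacy from Hill fits, normalized to 50 nM calcitriol (100%) and DMSO (0%).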

Measured: max response

Vitamin D3 receptor (Homo sapiens), sequence (P11473 whole entry, looked up): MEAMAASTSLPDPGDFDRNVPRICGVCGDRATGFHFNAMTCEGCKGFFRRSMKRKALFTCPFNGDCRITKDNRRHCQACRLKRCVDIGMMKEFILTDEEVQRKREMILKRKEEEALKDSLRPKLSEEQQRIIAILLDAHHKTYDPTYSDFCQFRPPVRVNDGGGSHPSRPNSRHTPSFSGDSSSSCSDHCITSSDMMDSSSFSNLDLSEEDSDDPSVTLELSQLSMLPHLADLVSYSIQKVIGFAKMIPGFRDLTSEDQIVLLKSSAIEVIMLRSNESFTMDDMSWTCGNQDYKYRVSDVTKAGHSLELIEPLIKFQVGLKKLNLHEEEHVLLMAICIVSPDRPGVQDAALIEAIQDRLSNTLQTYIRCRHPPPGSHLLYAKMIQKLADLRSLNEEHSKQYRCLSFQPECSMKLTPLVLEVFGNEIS
Peroxisome proliferator-activated receptor delta (Homo sapiens), sequence (Q03181 whole entry, looked up): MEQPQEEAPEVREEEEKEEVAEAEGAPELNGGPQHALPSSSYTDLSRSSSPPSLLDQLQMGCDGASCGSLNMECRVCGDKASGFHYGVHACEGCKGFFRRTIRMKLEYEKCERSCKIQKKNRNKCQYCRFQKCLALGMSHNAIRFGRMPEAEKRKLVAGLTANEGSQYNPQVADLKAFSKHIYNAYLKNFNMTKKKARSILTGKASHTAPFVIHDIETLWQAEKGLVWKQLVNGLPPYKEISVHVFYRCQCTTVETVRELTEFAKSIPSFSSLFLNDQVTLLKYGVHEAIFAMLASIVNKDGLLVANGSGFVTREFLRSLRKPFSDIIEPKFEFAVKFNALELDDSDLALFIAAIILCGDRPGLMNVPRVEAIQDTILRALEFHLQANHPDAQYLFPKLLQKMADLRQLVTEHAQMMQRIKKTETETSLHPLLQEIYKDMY

CO[C@H]1/C=C/O[C@@]2(C)Oc3c(C)c(O)c4c(O)c(c(/C=N/N5CCN(C)CC5)c(O)c4c3C2=O)NC(=O)/C(C)=C\C=C\[C@H](C)[C@H](O)[C@@H](C)[C@@H](O)[C@@H](C)[C@H](OC(C)=O)[C@@H]1C
91.2%: [18]
inactive: [1] | [2] | [3] | [4] | [5] | [6] | [7] | [8] | [9] | [10] | [11] | [12] | [13] | [14] | [15] | [16] | [17] | [19] | [20] | [21]
